Experimental data as given in PubChem BioAssay (EPA / NIEHS).
Records with an inconclusive call do not appear. The source made the active and inactive calls. How the source made its calls: active means hit-call score of the fitted dose curve at least 0.9, where 1 is the maximum; inconclusive means response in the unintended direction; inactive means score below 0.9.

Test system: not listed separately
Test: TOX21_p53_BLA_p2_viability: Viability Assessment in the Tox21 HCT-116 p53 Agonism Beta-lactamase Assay, Phase 2 (AID 2283591);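 further: compound exposure lasted 16 h at 37 °C; actives lower the ATP signal meaning cytotoxicity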
How it was run: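 HCT116 p53-bla cells, 4000/well, dosed after 5 h plating (217-fold dilution of DMSO stocks) and incubated 16 h at 37C. Viability taken as cellular ATP by CellTiter-Glo luminescence after 30 min RT; signal loss marks cytotoxicity.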
In the case of `CC(C)N=c1cc2n(-c3ccc(Cl)cc3)c3ccccc3nc-2cc1Nc1ccc(Cl)cc1`, the outcome is reported as “inactive”.
With `C[N+](C)(C)CCCCCCCCCC[N+](C)(C)C` the outcome was “inactive”.
In the case of `CCNC(=O)/C=C/c1cccc(Br)c1`, the outcome is reported as “inactive”.
With `CC(C)(C)CC(C)(C)c1cc(Cc2cc(C(C)(C)CC(C)(C)C)cc(-n3nc4ccccc4n3)c2O)c(O)c(-n2nc3ccccc3n2)c1` the outcome was “inactive”.
For `CCOC(=O)[C@H](CCc1ccccc1)N[C@@H](C)C(=O)N1Cc2ccccc2C[C@H]1C(=O)O`, the outcome was “inactive”.
In the case of `NC(=O)CCCCC(N)=O`, the outcome is reported as “inactive”.
With `CCCC(=O)OC[C@@H](OC(=O)CCC)[C@@H](OC(=O)CCC)[C@H](Cn1c2nc(=O)[nH]c(=O)c-2nc2cc(C)c(C)cc21)OC(=O)CCC` the outcome was “inactive”.
For `CCC(C)C(C(=O)OCC[N+](C)(CC)CC)c1ccccc1` (stereo not drawn), the outcome was “inactive”.
In the case of `CC(N)CCCC(C)(C)O` (stereo not drawn), the outcome is reported as “inactive”.
For `CCCCCCCCCCCCC(=O)O`, the outcome was “inactive”.
In the case of `CCN(CC)CCNC(=O)c1cc(Br)c(N)cc1OC`, the outcome is reported as “inactive”.
For `COc1cc2nc(N3CCN(C(=O)C4COc5ccccc5O4)CC3)nc(N)c2cc1OC` (stereo not drawn), the outcome was “inactive”.
With `CCC(C)(C)OC(=O)N[C@@H](Cc1c[nH]c2ccccc12)C(=O)N[C@@H](CCSC)C(=O)N[C@@H](CC(=O)O)C(=O)N[C@@H](Cc1ccccc1)C(N)=O` the outcome was “inactive”.
In the case of `CNc1cc(OC)c(C(=O)N[C@H]2CCN(Cc3ccccc3)[C@H]2C)cc1Cl`, the outcome is reported as “inactive”.
For `O=C(O)c1ccc(NC2OC[C@@H](O)[C@H](O)[C@H]2O)cc1` (stereo partly drawn), the outcome was “inactive”.
With `OCCN1C[C@H](O)[C@@H](O)[C@H](O)[C@H]1CO` the outcome was “inactive”.
In the case of `CC(C)(C)NC[C@H](O)COc1cccc2c1CCCC2=O`, the outcome is reported as “inactive”.
For `Cc1ccc(NC(=O)N(C)C)cc1NC(=O)N(C)C`, the outcome was “inactive”.
With `OCCN1CCN(CCCN2c3ccccc3C=Cc3ccccc32)CC1` the outcome was “inactive”.
In the case of `CNC(=O)C[C@@H](N)C(=O)N[C@@H](C(=O)N[C@@H]1C(=O)N2[C@@H]1SC(C)(C)[C@@H]2C(=O)O)c1ccc(O)cc1`, the outcome is reported as “inactive”.
With `OCC(S)CS` (stereo not drawn) the outcome was “inactive”.
For `CC(=O)OC[C@H]1O[C@@H](O[C@H]2[C@H](O)[C@@H](OC(=O)c3ccccc3C(=O)O)[C@H](O)O[C@@H]2COC(C)=O)[C@H](O)[C@@H](OC(=O)c2ccccc2C(=O)O)[C@@H]1O`, the outcome was “inactive”.
For `CN1CCN(CC(=O)N2c3ccccc3C(=O)Nc3cccnc32)CC1`, the outcome was “inactive”.
In the case of `CN(C)CCc1c[nH]c2ccc(Cn3cncn3)cc12`, the outcome is reported as “inactive”.
With `COc1cc([C@H]2Oc3cc([C@H]4Oc5cc(O)cc(O)c5C(=O)[C@@H]4O)ccc3O[C@@H]2CO)ccc1O` the outcome was “inactive”.
With `CC(C)C(=O)OC(=O)C(C)C` the outcome was “inactive”.
In the case of `N=C(N)N`, the outcome is reported as “inactive”.
In the case of `CCCCCCCN`, the outcome is reported as “inactive”.
For `CCCCCCCN(CC)CCCC(O)c1ccc(NS(C)(=O)=O)cc1` (stereo not drawn), the outcome was “inactive”.
For `Cc1cccc(C)c1NC(=O)c1cc(S(N)(=O)=O)c(Cl)cc1O`, the outcome was “inactive”.
With `O=C(O)c1cc(=O)c2ccccc2o1` the outcome was “inactive”.
For `CC(C)CN(C[C@@H](O)[C@H](Cc1ccccc1)NC(=O)O[C@@H]1CCOC1)S(=O)(=O)c1ccc(N)cc1`, the outcome was “inactive”.
With `NO` the outcome was “inactive”.
With `CC1COc2ccccc2N1` (stereo not drawn) the outcome was “inactive”.
With `CN1CCN(C(=O)C2CCCCC2)CC1` the outcome was “inactive”.
With `CCCCOC(=O)CO` the outcome was “inactive”.
For `Cn1cc(S(C)=O)c(=O)c2ccc(F)cc21` (stereo not drawn), the outcome was “inactive”.
With `CCCCCCC` the outcome was “inactive”.
In the case of `NC/C=C/C(=O)O`, the outcome is reported as “inactive”.

Target: Cellular tumor antigen p53 (Homo sapiens) (UniProt P04637)
Sequence (P04637 whole entry, looked up): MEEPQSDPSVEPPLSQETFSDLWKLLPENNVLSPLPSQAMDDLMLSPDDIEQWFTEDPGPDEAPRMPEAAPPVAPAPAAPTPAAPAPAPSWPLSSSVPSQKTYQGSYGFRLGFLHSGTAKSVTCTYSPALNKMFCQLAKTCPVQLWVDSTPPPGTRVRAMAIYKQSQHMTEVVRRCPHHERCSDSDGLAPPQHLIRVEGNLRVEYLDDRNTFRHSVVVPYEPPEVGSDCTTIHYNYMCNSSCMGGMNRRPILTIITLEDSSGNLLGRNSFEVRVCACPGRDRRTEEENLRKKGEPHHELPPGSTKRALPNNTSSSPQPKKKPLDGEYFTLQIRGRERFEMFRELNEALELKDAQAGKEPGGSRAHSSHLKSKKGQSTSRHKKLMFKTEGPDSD
Test: TOX21_p53_BLA_p2_ratio: Tox21 HCT-116 p53 Agonism Beta-lactamase Assay, Ratio, Phase 2 (AID 2283592)
How it was run: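 DMSO-normalized, positive-direction endpoint derived from the 460 nm/530 nm FRET ratio in HCT116 p53 beta-lactamase reporter cells exposed 16 h at 37C and loaded with CCF4-AM for 2 h.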
In the case of `C[N+](C)(C)CCCCCCCCCC[N+](C)(C)C`, the outcome is reported as “inactive”.
In the case of `CC(N)CCCC(C)(C)O` (stereo not drawn), the outcome is reported as “inactive”.
In the case of `CCN(CC)CCNC(=O)c1cc(Br)c(N)cc1OC`, the outcome is reported as “inactive”.
In the case of `CCC(C)(C)OC(=O)N[C@@H](Cc1c[nH]c2ccccc12)C(=O)N[C@@H](CCSC)C(=O)N[C@@H](CC(=O)O)C(=O)N[C@@H](Cc1ccccc1)C(N)=O`, the outcome is reported as “inactive”.
For `O=C(O)c1ccc(NC2OC[C@@H](O)[C@H](O)[C@H]2O)cc1` (stereo partly drawn), the outcome was “inactive”.
In the case of `CNC(=O)C[C@@H](N)C(=O)N[C@@H](C(=O)N[C@@H]1C(=O)N2[C@@H]1SC(C)(C)[C@@H]2C(=O)O)c1ccc(O)cc1`, the outcome is reported as “inactive”.
With `CN(C)CCc1c[nH]c2ccc(Cn3cncn3)cc12` the outcome was “inactive”.
In the case of `COc1cc([C@H]2Oc3cc([C@H]4Oc5cc(O)cc(O)c5C(=O)[C@@H]4O)ccc3O[C@@H]2CO)ccc1O`, the AC50 is reported as 86.2 µM (active).
In the case of `N=C(N)N`, the outcome is reported as “inactive”.
In the case of `CCCCCCCN`, the outcome is reported as “inactive”.
In the case of `O=C(O)c1cc(=O)c2ccccc2o1`, the outcome is reported as “inactive”.
For `CC(C)CN(C[C@@H](O)[C@H](Cc1ccccc1)NC(=O)O[C@@H]1CCOC1)S(=O)(=O)c1ccc(N)cc1`, the outcome was “inactive”.
With `NO` the outcome was “inactive”.
With `CN1CCN(C(=O)C2CCCCC2)CC1` the outcome was “inactive”.
In the case of `CCCCOC(=O)CO`, the outcome is reported as “inactive”.
For `Cn1cc(S(C)=O)c(=O)c2ccc(F)cc21` (stereo not drawn), the outcome was “inactive”.
With `NC/C=C/C(=O)O` the outcome was “inactive”.

Test system: not listed separately
Test: TOX21_p53_BLA_p3_viability: Viability Assessment in the Tox21 HCT-116 p53 Agonism Beta-lactamase Assay, Phase 3 (AID 2283593);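 further: cells exposed to compound for 16 h before reading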
How it was run: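 HCT116 cells, 4000/well, dosed 5 h after plating by pin transfer (217-fold dilution from DMSO stock) and incubated 16 h at 37C, 5% CO2. Viability read as ATP luminescence with CellTiter-Glo after 30 min at room temperature.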
For `CC(C)N=c1cc2n(-c3ccc(Cl)cc3)c3ccccc3nc-2cc1Nc1ccc(Cl)cc1`, the outcome was “inactive”.
For `CCNC(=O)/C=C/c1cccc(Br)c1`, the outcome was “inactive”.
In the case of `CC(C)(C)CC(C)(C)c1cc(Cc2cc(C(C)(C)CC(C)(C)C)cc(-n3nc4ccccc4n3)c2O)c(O)c(-n2nc3ccccc3n2)c1`, the outcome is reported as “inactive”.
For `CCOC(=O)[C@H](CCc1ccccc1)N[C@@H](C)C(=O)N1Cc2ccccc2C[C@H]1C(=O)O`, the outcome was “inactive”.
In the case of `NC(=O)CCCCC(N)=O`, the outcome is reported as “inactive”.
With `CCCC(=O)OC[C@@H](OC(=O)CCC)[C@@H](OC(=O)CCC)[C@H](Cn1c2nc(=O)[nH]c(=O)c-2nc2cc(C)c(C)cc21)OC(=O)CCC` the outcome was “inactive”.
In the case of `CCC(C)C(C(=O)OCC[N+](C)(CC)CC)c1ccccc1` (stereo not drawn), the outcome is reported as “inactive”.
With `CCCCCCCCCCCCC(=O)O` the outcome was “inactive”.
For `COc1cc2nc(N3CCN(C(=O)C4COc5ccccc5O4)CC3)nc(N)c2cc1OC` (stereo not drawn), the outcome was “inactive”.
In the case of `CNc1cc(OC)c(C(=O)N[C@H]2CCN(Cc3ccccc3)[C@H]2C)cc1Cl`, the outcome is reported as “inactive”.
In the case of `OCCN1C[C@H](O)[C@@H](O)[C@H](O)[C@H]1CO`, the outcome is reported as “inactive”.
In the case of `CC(C)(C)NC[C@H](O)COc1cccc2c1CCCC2=O`, the outcome is reported as “inactive”.
For `Cc1ccc(NC(=O)N(C)C)cc1NC(=O)N(C)C`, the outcome was “inactive”.
In the case of `OCCN1CCN(CCCN2c3ccccc3C=Cc3ccccc32)CC1`, the outcome is reported as “inactive”.
With `OCC(S)CS` (stereo not drawn) the AC50 was 29.5 µM (active).
In the case of `CC(=O)OC[C@H]1O[C@@H](O[C@H]2[C@H](O)[C@@H](OC(=O)c3ccccc3C(=O)O)[C@H](O)O[C@@H]2COC(C)=O)[C@H](O)[C@@H](OC(=O)c2ccccc2C(=O)O)[C@@H]1O`, the outcome is reported as “inactive”.
With `CN1CCN(CC(=O)N2c3ccccc3C(=O)Nc3cccnc32)CC1` the outcome was “inactive”.
In the case of `CC(C)C(=O)OC(=O)C(C)C`, the outcome is reported as “inactive”.
For `CCCCCCCN(CC)CCCC(O)c1ccc(NS(C)(=O)=O)cc1` (stereo not drawn), the outcome was “inactive”.
For `Cc1cccc(C)c1NC(=O)c1cc(S(N)(=O)=O)c(Cl)cc1O`, the outcome was “inactive”.
With `CC1COc2ccccc2N1` (stereo not drawn) the outcome was “inactive”.
With `CCCCCCC` the outcome was “inactive”.
